From PubChem
KLF5 inh: inhibitors of KLF5 expression; AID 1700; DLD-1 KLF5 promoter-luciferase reporter, luminescence; inhibition, % at 5 µM; 290,000 tested, 0.23% active;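 active means inhibition above a per-plate limit of that plate's mean compound inhibition plus 3 SD, cut at about 60% in these data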;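 further: 0% = DMSO wells and 100% = LY294002 at 200 µM; higher means less KLF5 promoter-driven luciferase light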
aSyn UTR inh: MLPCN primary screen, SNCA 5' untranslated region; alpha-synuclein 5'UTR reporter, inhibitor activity; inhibition, % (tested at 7.5 µM); AID 1813; 300,000 tested, 0.82% active; in the data active means inhibition above about 60%; inconclusive means no clear call, values can overlap the other calls;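 further: H4 neuroglioblastoma cells stably carrying SNCA 5'UTR luciferase fusion; 0% = DMSO wells and 100% = positive control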
Ba/F3 V617F tox: lowers viability of Ba/F3 cells expressing EpoR and JAK2V617F; 220,000 tested, 1.1% active; inhibition, % at 5.6 µM; ATP luminescence; AID 1446;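 active means inhibition above the campaign mean plus 3 SD over all tested compounds, cut at about 24% in these data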;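 further: cytokine-independent growth of Ba/F3 cells driven by EpoR plus mutant JAK2; 0% = DMSO-treated cells and 100% = JAK inhibitor I control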
APP 5UTR inh: APP translation inhibition; SH-SY5Y APP 5'UTR-luciferase reporter, luminescence; 190,000 tested, 0.82% active; inhibition, % at 2 µM; AID 1285;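 active means inhibition above a set limit, derived from the sample mean plus 3 SD, cut at about 45% in these data; inconclusive means one replicate passes the limit while the other fails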
BaF3 tox: parental Ba/F3 viability inhibition as JAK2V617F counter-screen; CellTiter-Glo ATP luminescence; inhibition, % at 5.6 µM; 220,000 tested, 1.1% active; AID 1486;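 active means inhibition above a per-campaign cutoff, the mean inhibition of all tested compounds plus 3 SD, cut at about 27% in these data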;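 further: 0% = DMSO wells and 100% = JAK Inhibitor I control wells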
IEC-6 tox: counter-screen for KLF5 inhibitors: cytotoxicity in IEC-6 cells | IEC-6 cytotoxicity, luminescence viability | inhibition, % at 5 µM | 290,000 tested, 0.78% active; in the data active means inhibition above about 22%;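 further: 0% = plate median of test compound wells and 100% = cytotoxic reference compound wells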
* = called active by the depositor. Sampled rows, rich in hits. Any-hit rate of the full collection: about 2.1%.

`CSc1cccc(NC(=O)c2cnn3ccccc23)c1` gave KLF5 inh -154, aSyn UTR inh -100, Ba/F3 V617F tox -2, BaF3 tox -3 and IEC-6 tox -2.
`CCOC(=O)c1c(C)[nH]c(C(=O)OCC(=O)c2ccc3c(c2)NC(=O)CO3)c1C` gave aSyn UTR inh 11.
For O=[N+]([O-])c1ccc(-c2ccc(/C=N/Nc3nc(N4CCCCC4)nc(N4CCCCC4)n3)o2)cc1 the results were KLF5 inh -43, aSyn UTR inh 36, Ba/F3 V617F tox -3, APP 5UTR inh 3, BaF3 tox 7 and IEC-6 tox -1.
`COc1ccc(C(=O)C(CN2CCOCC2)c2ccccc2)cc1F` (centres undefined) gave KLF5 inh 26, aSyn UTR inh -108, Ba/F3 V617F tox 93*, APP 5UTR inh 62*, BaF3 tox 49* and IEC-6 tox 6.
For COc1ccc2nc3cc(Cl)ccc3c(Nc3cc(CN4CCCC4)c(O)c(CN4CCCC4)c3)c2n1 the results were KLF5 inh 20, aSyn UTR inh 104* and IEC-6 tox 14.
`COc1ccc(Cn2c(-c3ccc(C)cc3)c[n+]3ccccc23)cc1` gave KLF5 inh 7, aSyn UTR inh -20, Ba/F3 V617F tox 90*, APP 5UTR inh 1, BaF3 tox 71* and IEC-6 tox 10.
CCc1nc2ccccc2c(C(=O)O)c1C was read as KLF5 inh 1, aSyn UTR inh -6, Ba/F3 V617F tox 3, APP 5UTR inh -9, BaF3 tox 1 and IEC-6 tox -4.
`O=C(NC(=O)c1ccccc1)Nc1cccc(S(=O)(=O)N2CCCCC2)c1` gave KLF5 inh -3, aSyn UTR inh -3 and IEC-6 tox -3.
For N#C/C(=C/c1ccc(N2CCOCC2)o1)c1ccc(Cl)cc1 the results were KLF5 inh -9, aSyn UTR inh -286, Ba/F3 V617F tox 47*, APP 5UTR inh -10, BaF3 tox 56* and IEC-6 tox -3.
`Cc1ccc(C(=O)Nc2cc3ccccc3oc2=O)cc1` gave KLF5 inh -77, aSyn UTR inh 111*, Ba/F3 V617F tox -1, APP 5UTR inh 66*, BaF3 tox 4 and IEC-6 tox -2.
For COC(CNC(=O)CCc1c(C)nc2c(-c3ccc(F)cc3)c(C)nn2c1C)OC the results were KLF5 inh -22, aSyn UTR inh 1, Ba/F3 V617F tox 0, APP 5UTR inh 55*, BaF3 tox 5 and IEC-6 tox -2.
Screening CC1(C)CC(Nc2ccc(Nc3ccccc3)cc2)CC(C)(C)N1 returned KLF5 inh -3, aSyn UTR inh 22, Ba/F3 V617F tox 77*, BaF3 tox 29* and IEC-6 tox 0.
O=C(CN1C(=O)c2ccccc2S1(=O)=O)c1cccc(Br)c1 was read as KLF5 inh 26, aSyn UTR inh 84* and IEC-6 tox -3.
`CC(=O)Oc1ccc(C2C3=C(CC(C)(C)CC3=O)Nc3cc4c(cc32)OCCO4)cc1` (centres undefined) gave KLF5 inh -8, aSyn UTR inh 14, Ba/F3 V617F tox 2, APP 5UTR inh -10, BaF3 tox 8 and IEC-6 tox 2.
`CCCOc1ccc(/C=N/NC(=S)Nc2ccccc2[N+](=O)[O-])c(O)c1` gave KLF5 inh 35, aSyn UTR inh 101*, Ba/F3 V617F tox -3, APP 5UTR inh 46*, BaF3 tox 4 and IEC-6 tox -1.
`COc1cccc(C(=O)Nc2nc3ccccc3s2)c1` gave KLF5 inh -145, aSyn UTR inh -108 and IEC-6 tox -1.
CCC(=O)Nc1ccc(NC(=S)Nc2ccccc2)cc1 was read as KLF5 inh -18, aSyn UTR inh -10, Ba/F3 V617F tox -2, APP 5UTR inh -11, BaF3 tox 58* and IEC-6 tox -2.
CN1CCN(C(c2ccc(Br)cc2)c2cc(Cl)c3cccnc3c2O)CC1 (centres undefined) was read as KLF5 inh 30, aSyn UTR inh 67* and IEC-6 tox 8.
CC(C)C(=O)NC(c1ccc(Cl)cc1Cl)c1ccc2cccnc2c1O (centres undefined) was read as KLF5 inh 79*, aSyn UTR inh 92* and IEC-6 tox 13.
For CCN(CC)c1ccc2c(O)cc(=O)oc2c1 the results were KLF5 inh -28, aSyn UTR inh 20, Ba/F3 V617F tox -1, APP 5UTR inh -21, BaF3 tox 3 and IEC-6 tox -2.
For COc1ccc(C(=O)NCCS(=O)(=O)N2CCN(Cc3ccccc3)CC2)cc1 the results were aSyn UTR inh 14.
O=[N+]([O-])c1nn(-c2ccc3c(c2)OCCO3)n(O)c1=Nc1ccc(Cl)cc1 was read as KLF5 inh 21, aSyn UTR inh 12, Ba/F3 V617F tox -4, APP 5UTR inh 14, BaF3 tox 3 and IEC-6 tox -11.
CC1CC2(CCCC2)Nc2ccc(F)cc21 (centres undefined) was read as KLF5 inh 2, aSyn UTR inh -1 and IEC-6 tox -9.
COc1ccc(CCNC(=O)CCS(=O)(=O)Cc2ccccc2C)cc1OC was read as KLF5 inh -29, aSyn UTR inh 0 and IEC-6 tox 4.
`COc1cccc(N2CCN(c3ncnc4c3[nH]c3ccccc34)CC2C)c1` (centres undefined) gave KLF5 inh -9, aSyn UTR inh -73, Ba/F3 V617F tox 0, APP 5UTR inh 0, BaF3 tox 10 and IEC-6 tox -2.
`Cc1cccc(NC(=O)CCN2CCCC(C)C2)c1` (centres undefined) gave KLF5 inh -45, aSyn UTR inh 3 and IEC-6 tox 3.
Screening CCCCn1c(=O)c(C(=O)N/N=C/c2ccc(F)cc2)c(O)c2ccccc21 returned KLF5 inh -21, aSyn UTR inh -16, Ba/F3 V617F tox -1, APP 5UTR inh 23, BaF3 tox 80* and IEC-6 tox 3.
Cc1ccc(NC(=S)N/N=C/c2c(Cl)cccc2Cl)c(C)c1 was read as KLF5 inh 18, aSyn UTR inh 46, Ba/F3 V617F tox 70*, APP 5UTR inh 95*, BaF3 tox 72* and IEC-6 tox 13.
`COc1cccc(COc2cc3ccccc3nc2C)c1` gave KLF5 inh 36, aSyn UTR inh -96, Ba/F3 V617F tox 42*, APP 5UTR inh -18, BaF3 tox 43* and IEC-6 tox 6.
`O=C(N/N=C/c1c(Cl)[nH]c2ccccc12)c1ccc2c(c1)OCCO2` gave KLF5 inh -61, aSyn UTR inh -36, Ba/F3 V617F tox -3, BaF3 tox 1 and IEC-6 tox 12.
`O=C(COc1cccc(NC(=O)c2cccc([N+](=O)[O-])c2)c1)c1ccc(F)cc1` gave KLF5 inh 9, aSyn UTR inh 2, Ba/F3 V617F tox -1, BaF3 tox 8 and IEC-6 tox 1.
